SMILES strings stand for the structures. Among all 2,300 compounds or so, about 1,000 (43%) were called active. So high a share suggests a set chosen from earlier hits. These entries were drawn from the full list. A number with no mark means an inactive call.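 How the source made its calls: active means compounds inhibiting the enzyme by at least 50% at 15 µM in any one of the replicates; inactive means the rest.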

Chain of Fatty acid synthase (Homo sapiens) (P49327 whole entry, looked up, the tested form may be a part): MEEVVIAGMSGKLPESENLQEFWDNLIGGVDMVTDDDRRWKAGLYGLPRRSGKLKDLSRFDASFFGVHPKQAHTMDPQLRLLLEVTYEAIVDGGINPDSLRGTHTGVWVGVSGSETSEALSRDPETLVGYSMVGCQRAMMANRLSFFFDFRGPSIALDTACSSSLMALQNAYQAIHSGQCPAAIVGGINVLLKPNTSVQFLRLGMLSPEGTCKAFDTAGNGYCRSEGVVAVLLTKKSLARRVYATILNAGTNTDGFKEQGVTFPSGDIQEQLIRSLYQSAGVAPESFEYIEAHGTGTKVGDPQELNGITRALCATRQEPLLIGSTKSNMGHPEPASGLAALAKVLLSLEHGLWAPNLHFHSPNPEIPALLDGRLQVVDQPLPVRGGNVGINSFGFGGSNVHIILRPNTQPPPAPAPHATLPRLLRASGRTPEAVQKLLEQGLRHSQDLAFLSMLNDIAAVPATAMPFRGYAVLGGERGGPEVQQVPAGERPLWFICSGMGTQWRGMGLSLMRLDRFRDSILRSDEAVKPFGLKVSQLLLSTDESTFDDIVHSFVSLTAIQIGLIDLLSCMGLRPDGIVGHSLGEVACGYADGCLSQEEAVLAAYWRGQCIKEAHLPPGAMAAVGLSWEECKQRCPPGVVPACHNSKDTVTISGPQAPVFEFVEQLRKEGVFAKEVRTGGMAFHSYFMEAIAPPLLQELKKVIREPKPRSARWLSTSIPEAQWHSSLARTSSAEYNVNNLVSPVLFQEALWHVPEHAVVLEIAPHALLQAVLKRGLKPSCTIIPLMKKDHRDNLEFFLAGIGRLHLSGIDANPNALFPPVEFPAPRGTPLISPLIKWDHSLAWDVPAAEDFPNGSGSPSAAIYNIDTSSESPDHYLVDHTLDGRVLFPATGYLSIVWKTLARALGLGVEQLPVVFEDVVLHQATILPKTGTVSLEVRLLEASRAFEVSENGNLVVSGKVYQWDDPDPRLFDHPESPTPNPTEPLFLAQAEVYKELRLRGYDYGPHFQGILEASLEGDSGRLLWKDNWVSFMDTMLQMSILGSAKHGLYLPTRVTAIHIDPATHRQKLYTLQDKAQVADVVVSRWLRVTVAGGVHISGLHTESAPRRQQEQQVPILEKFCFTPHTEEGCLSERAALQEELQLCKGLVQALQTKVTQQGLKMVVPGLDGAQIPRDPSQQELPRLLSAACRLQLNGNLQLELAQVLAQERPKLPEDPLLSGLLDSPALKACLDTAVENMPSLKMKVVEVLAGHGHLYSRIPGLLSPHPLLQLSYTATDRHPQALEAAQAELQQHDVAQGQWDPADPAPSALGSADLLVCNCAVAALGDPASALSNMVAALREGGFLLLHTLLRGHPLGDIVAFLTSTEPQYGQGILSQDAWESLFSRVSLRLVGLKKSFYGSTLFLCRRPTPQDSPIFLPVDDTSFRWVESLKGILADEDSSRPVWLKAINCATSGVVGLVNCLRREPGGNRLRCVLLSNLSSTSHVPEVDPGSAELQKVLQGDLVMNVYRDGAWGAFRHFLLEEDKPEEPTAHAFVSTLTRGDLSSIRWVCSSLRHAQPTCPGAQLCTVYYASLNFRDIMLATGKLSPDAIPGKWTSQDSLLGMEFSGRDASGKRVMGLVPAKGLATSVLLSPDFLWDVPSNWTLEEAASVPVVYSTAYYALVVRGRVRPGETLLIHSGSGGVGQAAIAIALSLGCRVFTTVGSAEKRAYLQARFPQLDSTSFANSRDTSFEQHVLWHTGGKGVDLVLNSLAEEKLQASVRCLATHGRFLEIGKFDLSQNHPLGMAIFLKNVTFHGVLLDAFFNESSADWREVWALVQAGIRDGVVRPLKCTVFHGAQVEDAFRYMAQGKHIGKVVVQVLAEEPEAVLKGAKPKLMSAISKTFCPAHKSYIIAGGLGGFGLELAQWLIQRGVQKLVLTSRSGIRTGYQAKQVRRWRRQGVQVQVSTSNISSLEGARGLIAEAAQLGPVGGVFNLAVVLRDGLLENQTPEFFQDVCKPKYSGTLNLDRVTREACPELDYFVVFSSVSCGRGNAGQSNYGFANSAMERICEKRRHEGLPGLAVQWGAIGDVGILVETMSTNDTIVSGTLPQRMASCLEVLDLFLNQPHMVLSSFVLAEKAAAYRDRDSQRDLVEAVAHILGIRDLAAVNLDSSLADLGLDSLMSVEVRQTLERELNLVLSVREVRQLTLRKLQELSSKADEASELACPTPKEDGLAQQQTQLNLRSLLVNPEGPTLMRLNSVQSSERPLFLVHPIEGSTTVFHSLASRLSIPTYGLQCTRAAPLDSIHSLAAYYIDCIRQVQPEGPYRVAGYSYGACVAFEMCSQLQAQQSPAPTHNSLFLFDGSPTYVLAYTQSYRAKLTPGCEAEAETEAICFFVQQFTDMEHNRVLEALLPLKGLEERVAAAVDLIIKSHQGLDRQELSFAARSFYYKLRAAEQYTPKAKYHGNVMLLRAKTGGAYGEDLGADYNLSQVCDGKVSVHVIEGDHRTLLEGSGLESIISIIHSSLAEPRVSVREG

The assay concerns the target Fatty acid synthase (Homo sapiens) (UniProt P49327). The experiment in a line: FAS thioesterase domain inhibitors, confirmation, biochemical, fluorescence intensity, single concentration (AID 624325).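 Further: 0% = enzyme with DMSO only and 100% = wells lacking enzyme.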 The conditions noted are these: recombinant FAS-TE, OMFH fluorogenic substrate, at 15 µM, stronger effect = higher value.
By inhibition is commonly meant the change of the read-out against control, counted positive when it falls. `C[C@@]12C(=O)N(c3cccc(Br)c3)C(=O)N1[C@H](c1ccc(Cl)cc1)[C@@H]1C(=O)N(C3CCCCC3)C(=O)[C@@H]12`: the inhibition was 54% (active).
The value for `COc1ccc(CNC(=O)C[C@H]2C[C@H](C(=O)N3CCOCC3)[C@@]3(CCC4CCCC4)c4[nH]c5ccc(Cl)cc5c4CCN3C2=O)cc1OC` was 83.3% (active).
As for `Cc1nn(CCOc2ccc(Br)cc2)c(C)c1[N+](=O)[O-]`, the inhibition was 36.2% (active).
For `O=C1[C@H]2[C@@H](c3ccc(F)cc3)N3C(=O)N(c4ccc(C(F)(F)F)cc4)C(=O)[C@@]3(Cc3ccccc3)[C@H]2C(=O)N1C1CCCCC1` the value was 17.3%.
For `Cc1ccc(S(=O)(=O)N2CC[C@H]3[C@@H](C2)C(=O)C[C@@H](c2ccccc2)N3S(=O)(=O)c2ccc(C)cc2)cc1` the value was 13.8%; for `O=C(Nc1cccc([N+](=O)[O-])c1)N1CCc2ccccc2C1`, 65.8% (active).
For `O=C(Nc1ccc(C(F)(F)F)cc1)c1cccc(-n2cnnn2)c1`, the inhibition is 65.5% (active).
Take `CNC(=O)/C(=C\C=C\c1ccccc1)NC(=O)c1ccc([N+](=O)[O-])cc1`: the inhibition was 91.7% (active).
For `COC(=O)c1cc(C(=O)NC(C)C2CC3CCC2C3)cc([N+](=O)[O-])c1` (centres undefined), the inhibition was 59.5% (active).
The value for `O=C(Nc1ccc(N2C(=O)c3cccc4cccc(c34)C2=O)cc1)c1ccc(N2CCCCC2)c([N+](=O)[O-])c1` was 10.5%; that for `COc1ccc(C2=NN(C(=O)CSc3nc(=O)n4ccc(C)cc4n3)C(c3ccc(C)cc3)C2)cc1` (centres undefined) was 46% (active).
For `COc1ccc(S(=O)(=O)N2CCCCC2)cc1NC(=O)c1cc([N+](=O)[O-])ccc1N1CCOCC1` the value was 25.8%; for `Oc1c(Cl)cc(Cl)c(Cl)c1Cc1c(O)c(Cl)cc(Cl)c1Cl`, 70.1% (active); for `CN(C)c1ccc(/C=C/C(=O)c2ccc(C(C)(C)C)cc2)cc1[N+](=O)[O-]`, 33%.
The value for `Cc1cccc(N=C2NC(=O)/C(=C/c3cn(C)c4ccccc34)S2)c1` was -6.27%.
On to `COc1ccc(-c2csc3nc(-c4ccccc4F)oc(=O)c23)cc1OC`, for which the inhibition was 57.9% (active).
In the case of `CC1(C(=O)NS(=O)(=O)c2ccc(C#N)cc2)CCN1C(=O)c1ccc(C2CCCCC2)cc1` (centres undefined), the inhibition was 71.8% (active).
The value for `COc1ccc([N+](=O)[O-])cc1NC(=O)COC(=O)/C=C/c1ccco1` was 70.8% (active); that for `Cc1noc(C)c1NC(=O)Nc1cccc2c1O[C@H](CN(C)C(=O)Nc1ccccc1)[C@@H](C)CN([C@H](C)CO)C2=O` was 61.3% (active); that for `COc1ccc2c(c1)[C@H]1[C@H](CO2)[C@H](c2ccccc2)[C@]2(C)C(=O)Nc3cc(F)c(F)cc3C(=O)N12` was 34%.
`COc1ccc([N+](=O)[O-])cc1NC(=O)c1ccc(N(Cc2ccccc2C)S(C)(=O)=O)cc1`: the inhibition is 39.2% (active).
The value for `Cc1ccc(S/C(=N\S(=O)(=O)c2ccc(Cl)cc2)c2ccccc2)cc1` was 29.6%.
The value for `COc1ccc([C@@H]2[C@@H]3C(=O)N(C(C)(C)C)C(=O)[C@@H]3[C@]3(Cc4ccccc4)C(=O)N(c4cccc(Br)c4)C(=O)N23)cc1` was 46.4% (active).
Turning to `O=S(=O)(Nc1cccc(-n2cnnn2)c1)c1cnc(Cl)c(Cl)c1`, the inhibition is 68% (active).
For `CC1=CC(=C(C#N)c2nc3ccccc3s2)C=C(C)N1c1ccc(F)cc1F` the value was -32.7%.
Consider `COc1ccc(NS(=O)(=O)c2cc(NC(=O)c3ccc(S(=O)(=O)N(C)C)cc3)ccc2N2CCOCC2)cc1`, for which the inhibition was 9.83%.
The value for `O=C(Nc1ccccc1Cl)/C(Cl)=C(\Cl)S(=O)c1ccccc1` (centres undefined) was 76.4% (active).
As for `CCN1C(=O)[C@H]2[C@@H](c3ccc(-c4ccc(F)cc4)cc3)N[C@@](Cc3ccccc3)(C(=O)OC)[C@H]2C1=O`, the inhibition was 43.4%.
The value for `COc1cc(S(=O)(=O)N2CCOCC2)ccc1NC(=O)COc1ccc(N(C)S(=O)(=O)c2ccc(C)cc2)cc1` was 7.91%; that for `O=C(Nc1nnc(SCc2ccccc2Cl)s1)c1cccc([N+](=O)[O-])c1` was 51.7% (active); that for `COc1ccc(C2Nc3ccccc3C(=O)N2c2ccc(Cl)cc2)cc1Cn1cc([N+](=O)[O-])cn1` (centres undefined) was 41.9%.
The value for `O=C(Cc1ccc(Cl)c(Cl)c1)Nc1ccc(SC(F)F)cc1` was 37.6%; that for `Cc1ccc(C(=O)N/C(=C\c2cn(S(=O)(=O)N(C)C)c3ccccc23)C(=O)N2CCCC2)cc1` was 88.2% (active); that for `O=C(C[C@H]1C[C@H](C(=O)N2CCOCC2)[C@@]2(CCC3CCCC3)c3[nH]c4ccc(Cl)cc4c3CCN2C1=O)NCc1ccco1` was 27.4%.
For `O=C(N/N=C/c1cc([N+](=O)[O-])ccc1O)/C(=C\c1cccs1)NC(=O)c1ccccc1` the value was 42.4% (active); for `CC(C)c1ccc2c(c1)c(SC(C)(C)C)c(CC(C)(C)C(=O)O)n2Cc1ccc(Cl)cc1`, 51.4% (active).
Consider `O=C(NCc1ccc2c(c1)OCO2)c1cc([N+](=O)[O-])ccc1N1CCOCC1`, for which the inhibition is 54% (active).
The value for `O=C(Oc1cccc(N2C(=O)C3C4c5ccccc5C(c5ccccc54)C3C2=O)c1)c1ccco1` (centres undefined) was 36.3% (active); that for `CCOC(=O)c1ccc(NC(=O)c2nc[nH]c2C(=O)N[C@@H](CCCCNC(=O)OC(C)(C)C)C(=O)OC(C)(C)C)cc1` was 57.3% (active).
The value for `CCCCCCCCCCCCN1[C@@H](CC(C)=O)c2cc(F)cc(F)c2S1(=O)=O` was 9.68%; that for `O=C(COC(=O)c1cc([N+](=O)[O-])ccc1NCc1ccccc1)NC1CCCCC1` was 37.6% (active).
For `C#CCN(C[C@H]1[C@H](OC(=O)NC2CCCC2)[C@H](OC(=O)NC2CCCC2)C[C@H]2C(=O)N(c3ccccc3)C(=O)[C@@H]12)S(=O)(=O)c1ccc(C)cc1` the value was 48.3% (active); for `O=C(NCCC1=CCCCC1)c1ccc(Cl)c([N+](=O)[O-])c1`, 61.2% (active).
For the molecule `CC(C)Oc1ccc(Cc2n[nH]c(=S)n2Cc2ccccc2)cc1Cl`, the inhibition was 39.1% (active).
The value for `CCCCOC(=O)CNc1nnc(SCC(=O)OCC)[nH]c1=O` was 51% (active); that for `O=C(Nc1cccc(S(=O)(=O)Nc2ccc(Cl)cc2)c1)c1ccc2c(c1)OCCO2` was 37.6%; that for `CCOc1ccc(Br)cc1S(=O)(=O)Nc1ccc(C(=O)OC(C)C(=O)N(C)c2ccccc2)cc1` (centres undefined) was 14.2%.
Turning to `O=c1oc(-c2ccco2)nc2sc3c(c12)CCCCC3`, the inhibition was 51% (active).
`COc1ccc([N+](=O)[O-])cc1NC(=O)CC1SC(=Nc2cccc(C)c2C)N(/N=C(\C)c2ccc(C)cc2)C1=O` (centres undefined): the inhibition was 25.8%.
The value for `CCCCCOC(=O)c1ccc(N2C(=O)C3C4C=CC(C4)C3C2=O)cc1` (centres undefined) was 51.4% (active).
Take `CCCc1cc(-c2nc(-c3ccc(C)cc3)cs2)ccn1`: the inhibition is 46.9%.
Take `Cc1ccc(S(=O)(=O)c2nnn3c2nc(N2CCN(c4ccccn4)CC2)c2ccccc23)cc1`: the inhibition was 25.4%.
The value for `CCN1C(=O)[C@H]2[C@@H](c3ccc(SC4CCCCC4)c(OC)c3)N[C@@](Cc3ccccc3)(C(=O)OC)[C@H]2C1=O` was 15.5%; that for `CCOc1cc(/C=C(/C#N)c2ccc(Cl)cc2)cc(Cl)c1OCC(=O)O` was 63% (active).
For `Fc1ccc(-n2c(Cc3ccccc3)nnc2SCc2nc(-c3ccc(Cl)cc3)no2)cc1` the value was 51.8% (active); for `O=C(/C=C/c1cccc([N+](=O)[O-])c1)NCCSCc1ccco1`, 73.2% (active).
With `O=C(Nc1ccc(C2CC2(Cl)Cl)cc1)c1cccc([N+](=O)[O-])c1` (centres undefined), the inhibition is 19.8%.
Turning to `CC(C)(C)NC(=O)NC(=O)COC(=O)Cc1ccc(Cl)cc1Cl`, the inhibition was 68.1% (active).
`O=C(c1ccc(Cl)c([N+](=O)[O-])c1)N1CCN(c2ccccc2)CC1`: the inhibition was 58.3% (active).
As to `COc1cc(-c2noc(C3CCCN(S(=O)(=O)c4cccc(Cl)c4)C3)n2)cc(OC)c1OC` (centres undefined), the inhibition is 30.8%.
With `COc1ccc(C2CC(c3ccccc3)=NN2C(=O)c2ccc(Cl)c([N+](=O)[O-])c2)cc1` (centres undefined), the inhibition is 21.3%.
For the molecule `Cc1cccc(-n2c(SCC(=O)Nc3cccc(S(=O)(=O)NC4=NCCCCC4)c3)nc3ccccc3c2=O)c1C`, the inhibition is 18.8%.
For `O=C(OC1CCOC1=O)c1ccc(-c2nc3ccccc3s2)s1` (centres undefined) the value was 35.3%; for `O=C(c1ccc2c(c1)N(Cc1ccc(F)cc1)C(=O)c1ccccc1S2(=O)=O)N1CCN(c2ccccn2)CC1`, 21.2%.
The value for `CCOC1=C2[C@H]([C@H]3C(=O)N(c4ccccc4)C(=O)[C@H]3C1)[C@@H](c1ccccc1)N(S(=O)(=O)c1ccc(C)cc1)[C@H]2c1ccccc1` was 32.3%; that for `O=C(Nc1ccccc1)c1nnsc1S(=O)(=O)c1ccc(Cl)cc1` was 72.3% (active).
The value for `O=[N+]([O-])c1cc(Br)c(O)c(/C=N/Nc2nc3ccccc3s2)c1` was 16.1%.
Regarding `COc1ccc(-c2nnc(SC(=O)N3c4ccccc4Sc4ccccc43)o2)cc1`, the inhibition was 13.1%.
The value for `CCC(CC)COC(=O)C1=C(C)NC(=O)NC1c1ccc([N+](=O)[O-])cc1` (centres undefined) was 78.8% (active).
For `CC(=O)c1sc(N/N=C/c2ccc(C(C)C)cc2)nc1C` the value was 19.8%.
In the case of `O=S(=O)(c1ccc(F)cc1)n1ccc(-c2cnc(-c3ccccc3)s2)n1`, the inhibition is 14.5%.
The value for `C/C(=N\Nc1nc(N2CCOCC2)nc(N2CCOCC2)n1)c1ccc([N+](=O)[O-])cc1` was 41.8% (active); that for `CC(=O)c1ccc(S(=O)(=O)N2CCN(c3nc4c(C)c(C)ccc4cc3C#N)CC2)cc1` was 32.8%; that for `Cc1ccc(N2C(=O)C3C(c4ccccc4)(C2=O)C3(c2ccccc2)c2ccccc2)cc1` (centres undefined) was 4.09%.

Source of the values: PubChem BioAssay AID624325 (Sanford-Burnham Center for Chemical Genomics, 2012).
